Measurements taken from PubChem BioAssay (EPA / NIEHS).
Several values for one entry are separate records, joined by “and”; a condition that tells them apart may be missing. Equal values may be shown once. Records with an inconclusive call do not appear. Some compounds were tested as several samples or in several runs, with calls that do not always agree. Activity calls are given as the source filed them. How the source made its calls: active means hit-call score of the fitted dose curve at least 0.9, where 1 is the maximum; inconclusive means response in the unintended direction; inactive means score below 0.9.

Key:
[1] = ATG_XTT_Cytotoxicity: Cytotoxicity Assessment in the Attagene TRANS-FACTORIAL HepG2 Assay (AID 2283584)
Procedure, shortened: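 HepG2 cells transiently transfected with GAL4-UAS multiple reporter units, dosed 24 h; cytotoxicity read by XTT as loss of signal versus DMSO baseline.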

[2] = target: Cellular tumor antigen p53 (Homo sapiens) (UniProt P04637); assay: TOX21_p53_BLA_p2_ratio: Tox21 HCT-116 p53 Agonism Beta-lactamase Assay, Ratio, Phase 2 (AID 2283592)
Procedure, shortened: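 HCT-116 cells with p53-responsive beta-lactamase reporter, 4000 cells/well, preincubated 5 h, then compound in DMSO (217-fold dilution) for 16 h at 37C. CCF4-AM substrate 2 h at room temperature; 460/530 nm emission ratio fitted upward versus DMSO.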

[3] = target: Cellular tumor antigen p53 (Homo sapiens) (UniProt P04637); assay: TOX21_p53_BLA_p3_ratio: Tox21 HCT-116 p53 Agonism Beta-lactamase Assay, Ratio, Phase 3 (AID 2283596)
Procedure, shortened: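 HCT116 p53-bla cells (4000/well) given compound in DMSO (217-fold dilution) after 5 h, incubated 16 h at 37C. CCF4-AM substrate 2 h at room temperature; 460/530 nm emission ratio, gain fitted against DMSO.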

[4] = TOX21_p53_BLA_p3_viability: Viability Assessment in the Tox21 HCT-116 p53 Agonism Beta-lactamase Assay, Phase 3 (AID 2283593);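 further: cells exposed to compound for 16 h before reading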
Procedure, shortened: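 HCT-116 cells (4000/well) rested 5 h at 37C, then got DMSO compounds by pin tool (217-fold dilution) for 16 h at 37C, 5% CO2. After the bla read, CellTiter-Glo was added and luminescence read at 30 min, room temperature.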

[5] = target: Cellular tumor antigen p53 (Homo sapiens) (UniProt P04637); assay: TOX21_p53_BLA_p5_ratio: Tox21 HCT-116 p53 Agonism Beta-lactamase Assay, Ratio, Phase 5 (AID 2283599)
Procedure, shortened: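 HCT-116 cells carrying a p53-inducible beta-lactamase reporter were seeded at 4000 cells/well and dosed after 5 h with compound in DMSO (217-fold dilution). After 16 h at 37C, CCF4-AM substrate was added for 2 h, and the 460/530 nm emission ratio was scored as gain-of-signal versus DMSO.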

[6] = TOX21_p53_BLA_p5_viability: Viability Assessment in the Tox21 HCT-116 p53 Agonism Beta-lactamase Assay, Phase 5 (AID 2283600)
Procedure, shortened: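 HCT-116 p53 beta-lactamase reporter cells, 4000/well, were exposed to compound (pin transfer, 217-fold dilution) for 16 hours at 37C. Cellular ATP was read by CellTiter-Glo luminescence after 30 min at room temperature.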

[7] = target: Cellular tumor antigen p53 (Homo sapiens) (UniProt P04637); assay: TOX21_p53_BLA_p4_ratio: Tox21 HCT-116 p53 Agonism Beta-lactamase Assay, Ratio, Phase 4 (AID 2283601)
Procedure, shortened: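 HCT116 cells carrying an inducible beta-lactamase reporter were plated at 4000 cells/well, rested 5 h, then exposed to compounds in DMSO (217-fold dilution) for 16 h at 37C. CCF4-AM substrate was loaded 2 h at room temperature; 460/530 nm emission ratio scored gain-of-signal versus DMSO.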

[8] = TOX21_p53_BLA_p4_viability: Viability Assessment in the Tox21 HCT-116 p53 Agonism Beta-lactamase Assay, Phase 4 (AID 2283597);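 further: hits lower the luminescence signal meaning cytotoxicity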
Procedure, shortened: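 HCT-116 p53-bla cells, 4000/well, dosed after 5 h attachment and incubated 16 h at 37 °C, 5% CO2. Viability from CellTiter-Glo ATP luminescence after 30 min at room temperature, taken after the beta-lactamase read; loss of signal indicates cytotoxicity.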

[9] = TOX21_p53_BLA_p2_viability: Viability Assessment in the Tox21 HCT-116 p53 Agonism Beta-lactamase Assay, Phase 2 (AID 2283591);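 further: compound exposure lasted 16 h at 37 °C; actives lower the ATP signal meaning cytotoxicity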
Procedure, shortened: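 HCT-116 p53-bla cells (4000/well) rested 5 h at 37C, then received compounds in DMSO (217-fold dilution) for 16 h at 37C, 5% CO2. After the CCF4 read, CellTiter-Glo was added; ATP luminescence was read after 30 min at room temperature.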

Measured: AC50

Sequence of Cellular tumor antigen p53 (Homo sapiens) (P04637 whole entry, looked up): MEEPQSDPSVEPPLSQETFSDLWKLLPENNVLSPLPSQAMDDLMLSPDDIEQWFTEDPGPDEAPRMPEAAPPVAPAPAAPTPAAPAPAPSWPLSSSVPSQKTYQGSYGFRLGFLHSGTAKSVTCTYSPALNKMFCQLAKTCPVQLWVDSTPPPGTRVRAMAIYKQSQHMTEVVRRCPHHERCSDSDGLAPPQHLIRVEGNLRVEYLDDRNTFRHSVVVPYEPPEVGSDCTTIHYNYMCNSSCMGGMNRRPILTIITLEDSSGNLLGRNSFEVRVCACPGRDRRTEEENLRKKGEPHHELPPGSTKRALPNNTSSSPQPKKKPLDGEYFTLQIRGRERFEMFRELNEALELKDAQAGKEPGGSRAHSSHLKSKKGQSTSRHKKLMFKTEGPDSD

CCO[Si](CCCN=C=O)(OCC)OCC
inactive: [1] | [2] | [3]

O=CN1CCCCC1
not listed: [8] | [9]
inactive: all other assays above

O=c1cc[nH]c(=S)[nH]1
not listed: [5] | [9]
inactive: all other assays above

CC1(C)S[C@@H]2[C@H](NC(=O)COc3ccccc3)C(=O)N2[C@H]1C(=O)O
not listed: [4] | [6] | [9]
inactive: all other assays above

CC(C)COC(=O)C=Cc1ccccc1
not listed: [4] | [8] | [9]
inactive: all other assays above

CCCCCCCCO[C@@H]1O[C@H](CO)[C@@H](O)[C@H](O)[C@H]1O
not listed: [6] | [8] | [9]
inactive: all other assays above

CC(C)CCCCCOC(=O)CCS
inactive: [1] | [2] | [3] | [5]

CCC(CC)C(=O)O
inactive: [1] | [2] | [4] | [6]

NNC(=O)c1cccc(C(=O)NN)c1
not listed: [4] | [6] | [9]
inactive: all other assays above

C=C(C)[C@@H]1CCC2=CCC[C@@H](C)[C@]2(C)C1
not listed: [3] | [6] | [9]
inactive: all other assays above

O=S(=O)(O)c1ccccc1C=Cc1ccc(-c2ccc(C=Cc3ccccc3S(=O)(=O)O)cc2)cc1
active: [7] 11.4 µM
inactive: [1] | [2] | [4] | [3] | [6]

Cc1ccc2c(c1)C(=O)c1ccccc1C2=O
inactive: [1] | [4] | [3] | [5] | [6]

CCCCCCCCCCCCCCCC[N+](C)(C)CC
active: [4] 65.4 µM and 35.3 µM | [3] 44.5 µM and 30.8 µM | [8] 73.7 µM and 30.9 µM | [5] 71.2 µM and 24.6 µM | [6] 74.8 µM and 18.2 µM | [7] 70.4 µM
inactive: [1]

CC(C)=CCC[C@H](C)CCO
inactive: [1] | [4] | [3] | [8] | [6]

Cc1cc(C)c(C(=O)O)c(C)c1
inactive: [1] | [2] | [3] | [5] | [7]

Cc1ccc([N+](=O)[O-])cc1S(=O)(=O)O
inactive: [1] | [2] | [3] | [6] | [7]

O=C(O)c1cc2ccccc2nc1C(=O)O
inactive: [1] | [8] | [5] | [7]

COc1ccc(-c2coc3cc(O)ccc3c2=O)cc1
inactive: [1] | [4] | [3] | [8] | [6]

C=CC(=O)OCCC(=O)O
inactive: [1] | [3] | [7]

NC(=O)N=NC(N)=O
not listed: [3] | [4] | [9]
inactive: all other assays above

c1c[nH]cn1
inactive: [1] | [4] | [3] | [7]

O=C1c2ccccc2C(=O)C1c1nc2ccccc2c(Br)c1O
inactive: [1] | [4] | [8] | [6] | [7]

CCCCCCCCCCOC(C)=O
inactive: [1] | [2] | [3] | [6] | [7]

Cc1cnc(NC(=O)C2=C(O)c3ccccc3S(=O)(=O)N2C)s1
inactive: [1] | [2] | [3] | [5] | [7]

O=S(=O)(O)c1ccc2cc(O)c(S(=O)(=O)O)cc2c1
inactive: [1] | [4] | [8] | [6]

C=CC(C)(CCC=C(C)C)OC(=O)C(C)C (centres undefined)
inactive: [1] | [2] | [5] | [7]

Cc1cccc(N)n1
not listed: [3] | [4] | [9]
inactive: all other assays above

O=C(O)Cc1c(Cl)ccc(Cl)c1Cl
inactive: [1] | [3] | [8] | [6]

CNC(=S)NN
inactive: [1] | [2] | [3] | [6] | [7]

CCc1nccnc1C
inactive: [1] | [2] | [8] | [6]

CCN(CC#N)c1cccc(C)c1
inactive: [1] | [2] | [8] | [7]

NC(=O)OCC(COC(N)=O)c1ccccc1
inactive: [1] | [4] | [3] | [6] | [7]

CCN(Cc1cccc(S(=O)(=O)O)c1)c1ccc(C(=C2C=CC(=[N+](CC)Cc3cccc(S(=O)(=O)[O-])c3)C=C2)c2ccccc2)cc1
inactive: [1] | [4] | [8] | [7]

CC(=O)OCC(C)OC(C)=O (centres undefined)
inactive: [1] | [3] | [7]

CCCCCCOC(=O)C(C)CC (centres undefined)
inactive: [1] | [2] | [8] | [7]

CCO[Si](C)(OCC)OCC
inactive: [1] | [3] | [6] | [7]

OCCNCc1ccccc1
not listed: [2] | [7] | [9]
inactive: all other assays above

Cc1cc(C)c(C)c(O)c1
inactive: [1] | [4] | [8] | [5] | [7]

CCCCCCCCCCCCCCCCCC#N
inactive: [1] | [3] | [8] | [5] | [6]

O=C1CCCCCCCCCCC(=O)OCCO1
inactive: [1] | [3] | [5] | [6] | [7]

CCCCCCCCC(=O)OCC
inactive: [1] | [3] | [8] | [5] | [6]

COC(=O)c1sccc1S(N)(=O)=O
inactive: [1] | [2] | [8] | [7]

Nc1cccc(C(F)(F)F)c1
inactive: [1] | [4] | [3] | [8] | [7]

O=P(O)(O)Oc1ccccc1
inactive: [1] | [3] | [8] | [6]

C[Si](C)O[Si](C)(C)O[Si](C)(C)O[Si](C)C
inactive: [1] | [3] | [6]

O=C(c1ccc(O)cc1)c1ccc(O)cc1O
inactive: [1] | [3] | [7]
active: [3] 68.5 µM | [7] 72.9 µM

CC(C)c1ccc(C=O)cc1
inactive: [1] | [4]

C=CCOCC(O)CCl (centres undefined)
inactive: [1] | [4] | [5] | [6] | [7]

CC(=O)OCCC1CCCCC1
inactive: [2] | [4] | [3] | [8]

CCCOC(=O)CCCCC(=O)OCCC
not listed: [1] | [5] | [9]
inactive: all other assays above

O=C1CC2CC1C1CCCC21 (centres undefined)
inactive: [2] | [8] | [5]

Cc1ccc(N/N=c2\c(=O)cc/c(=N/Nc3ccc(S(=O)(=O)O)cc3)c2=O)c(C)c1
not listed: [1] | [2] | [3]
inactive: all other assays above

Cc1cc(=O)n(-c2ccccc2)n1C
not listed: [1] | [9]
inactive: all other assays above

C[C@]12CCC(=O)C=C1CC[C@@H]1[C@@H]2C(=O)C[C@@]2(C)[C@H]1CC[C@]2(O)C(=O)CO
not listed: [1]
inactive: all other assays above

CCCCC/C=C\C/C=C\CCCCCCCC(=O)OC
active: [9] 66.2 µM | [2] 74.7 µM | [5] 73.3 µM
inactive: [9] | [2] | [4] | [3] | [8] | [5] | [6] | [7]

O=C(O)c1cc(Cl)cc([N+](=O)[O-])c1Cl
inactive: [1] | [8] | [6] | [7]

OC1OCCOC1O (centres undefined)
not listed: [1] | [6] | [9]
inactive: all other assays above

Cc1cc(C)c(C)cc1C
inactive: [2] | [3] | [5] | [6] | [7]

CCOC(=O)Cc1cccc2ccccc12
not listed: [1] | [3] | [6]
inactive: all other assays above

O=C1OC(=O)c2cc(Oc3ccc4c(c3)C(=O)OC4=O)ccc21
not listed: [1] | [5] | [9]
inactive: all other assays above

c1ccc2c(c1)ccc1cc3c(ccc4ccccc43)cc12
not listed: [1] | [4]
inactive: all other assays above
